TIM10 inh = inhibits growth of TIM10 yeast strain. inhibition, % at 10 µM. S. cerevisiae TIM10 strain growth, BacTiter-Glo luminescence, 24 h. 1.4% of 330,000 active. AID 463195;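 active = inhibition of 40% or more at the single tested concentration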;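 also: wild-type TIM10 isogenic control strain grown at permissive 25 °C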
tim23-1 inh = inhibits growth of tim23-1 mutant yeast. S. cerevisiae tim23-1 growth, BacTiter-Glo luminescence, 24 h. 1.3% of 330,000 active. AID 463212. inhibition, % at 20 µM;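 active = growth inhibition of the mutant yeast at or above 50%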;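 also: temperature-sensitive mutant grown at 25 °C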
NALP3 yeast inh = NALP3 inhibition in yeast. 0.39% of 330,000 active. inhibition, % at 10 µM. Yeast reconstituted NLRP3/ASC/caspase-1, beta-gal luminescence, 24 h;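 active = inhibition of 50% or more; inactive = inhibition below 50%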
NALP1 yeast inh = blocks the NALP1 inflammasome reconstituted in yeast; inhibition, % at 10 µM; 0.61% of 280,000 active; S. cerevisiae NALP1/ASC/caspase-1 growth, X-gal OD620, 72 h; AID 2071; in the data active = inhibition mostly above about 24%, no sharp cut-off; inactive = mostly below about 32%
tim10-1 inh = growth inhibitors of tim10-1 mutant yeast; inhibition, % at 20 µM; S. cerevisiae tim10-1 ts strain growth, BacTiter-Glo, 24 h; 2.2% of 330,000 active; AID 463190;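 active = inhibition of at least 40%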;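 also: mutant grown at 25 °C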
tim10-1 confirm = confirmation of tim10-1 mutant yeast growth inhibitors; shares compounds with tim10-1 inh; S. cerevisiae tim10-1 ts strain growth, BacTiter-Glo, 24 h; inhibition, % at 20 µM; 56% of 7,400 active;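 active = inhibition of yeast growth at or above a set limit in either of two repeat tests at 20 µM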;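 also: tim10-1 mutant grown at permissive 25 °C to find synthetic lethal compounds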
Hits are given with their value; 0 = inactive; - = no result shown. Shown are actives, neighbours in structure and some others; about 4% of the full set was active somewhere.

SMILES | TIM10 inh | tim23-1 inh | NALP3 yeast inh | NALP1 yeast inh | tim10-1 inh | tim10-1 confirm
CCc1nc2c(c(=O)c3ccccc3n2C)c(=O)n1C1CCCCCC1 | 0 | 0 | 0 | 0 | 41 | 0
Cc1ccc(S(=O)(=O)n2nc(OC(=O)C3CCCCC3)cc2N)cc1 | 0 | 0 | 0 | 0 | 42.2 | 0
Oc1ccc(/C=N/Nc2nccnc2Cl)cc1 | 0 | 0 | 0 | 0 | 47 | 40
COc1ccc(/C=C/c2ccc(=O)n(Cc3ccccc3)n2)cc1 | 0 | 0 | 0 | 0 | 40 | 0
CCOc1ccc(Cl)cc1S(=O)(=O)N1CCCC1 | 0 | 0 | 0 | 0 | 0 | -
O=C1N(Cc2ccccc2)c2ccc(Cl)cc2C12OCCO2 | 0 | 0 | 0 | 0 | 0 | -
O=C(COC(=O)COc1ccc(Cl)cc1)NCCCc1ccccc1 | 0 | 0 | 0 | - | 0 | -
CC1(C)Cc2cccc(C(=O)NC3CCN(Cc4ccccc4)CC3)c2O1 | 0 | 0 | 0 | 0 | 0 | -
O=[N+]([O-])c1ccc(Sc2ccccc2)nc1 | 0 | 0 | 0 | 0 | 0 | -
Cc1nc2c(-c3ccc(F)cc3)c(C)nn2c(N2CCOCC2)c1C | 0 | 0 | 0 | 0 | 45 | 0
COc1cccc(CNC(=O)c2ccc(NC(=O)C3=CSCCO3)cc2)c1 | 0 | 0 | 0 | 0 | 45 | 0
O=C(O)c1ccccc1N=Cc1c(O)n(-c2nccs2)c(=O)c2ccccc12 | 0 | 0 | 0 | 0 | 0 | -
O=C(O)C1CCC(=O)N1C(=O)OCc1ccccc1 (centres undefined) | 0 | 0 | 0 | 0 | 0 | -
CCOc1ccc(S(=O)(=O)N2CCCCC2)cc1NC(=O)Cc1cccc(C(F)(F)F)c1 | 0 | 0 | 0 | - | 0 | -
Cn1nc(-c2ccc3c(c2)OCCO3)c2ccccc2c1=O | 0 | 0 | 0 | 0 | 0 | -
O=C(c1cc(=O)c2ccccc2o1)N1CCN(c2cccc(Cl)c2)CC1 | 0 | 0 | 0 | 0 | 44 | 0
COc1cc(C(=O)NC(=S)Nc2ccc(Cc3ccncc3)cc2)cc(OC)c1OC | 0 | 0 | 0 | 0 | 46.5 | 35.4
CN1/C(=C/C(=O)C2CC2)C(C)(C)c2ccccc21 | 0 | 0 | 0 | 0 | 0 | -
COc1ccc(N2CCN(C(=O)CCCN3C(=O)c4cccc5cccc(c45)C3=O)CC2)cc1 | 0 | 0 | 0 | 0 | 49.1 | 0
Cc1ccc(C)c(NC(=O)CCN2CCC(C)CC2)c1 | 0 | 0 | 0 | 0 | 0 | -
COc1ccc([C@H]2/C=C\CN(C(=O)[C@H](Cc3ccccc3)NC(=O)OCC3c4ccccc4-c4ccccc43)CC(=O)N2Cc2ccc(F)cc2)cc1 | 0 | 0 | 0 | - | 95 | 0
Nc1ncnc(Oc2cccc(C(F)(F)F)c2)c1[N+](=O)[O-] | 0 | 0 | 0 | 0 | 43 | 0
NC(=O)COC(=O)c1ccc(Cl)c(S(=O)(=O)N(Cc2ccccc2)c2ccc(Cl)cc2)c1 | 0 | 0 | 0 | 0 | 41 | 32
Cc1ccc(Cl)c(OCC(=O)Nc2ccc(S(=O)(=O)NC3=NCCCCC3)cc2)c1 | 0 | 0 | 0 | - | 0 | -
CN(Cc1nc(-c2ccc(Cl)cc2)no1)C(=O)CCN1C(=O)[C@H]2CC=CC[C@H]2C1=O | 0 | 0 | 0 | 0 | 0 | -
SMILES | TIM10 inh | tim23-1 inh | NALP3 yeast inh | NALP1 yeast inh | tim10-1 inh | tim10-1 confirm
C[C@]12CCC(=O)C[C@@H]1CC[C@@H]1[C@@H]2CC[C@]2(C)C=CC[C@@H]12 | 0 | 0 | 0 | 0 | 52.0 | 69.7
O=C(CSCc1ccccc1)N=Nc1c(O)[nH]c2ccccc12 | 0 | 0 | 0 | 0 | 0 | -
c1ccc(-c2cc(-c3nc4ccccc4[nH]3)c3ccccc3n2)cc1 | 0 | 0 | 0 | 0 | 51 | 38
c1ccc2sc(-c3ccc4c(c3)OCO4)nc2c1 | 0 | 0 | 0 | 0 | 45.3 | 45.5
O=C(NCc1cccnc1)/C(=C/c1ccc(-c2cccc(Cl)c2)o1)S(=O)(=O)c1ccccc1 | 0 | 0 | 0 | 0 | 44.5 | 36.1
O=C(O)c1ccccc1Nc1cc(Cl)c2nonc2c1[N+](=O)[O-] | 0 | 0 | 0 | 0 | 0 | -
O=C(Cc1ccccc1)N/N=C/c1ccc2cccc(O)c2n1 | 0 | 0 | 0 | 0 | 47 | 34
CN1CCN(c2nc(-c3ccccc3)c3cc(Cl)ccc3n2)CC1 | 0 | 0 | 0 | 0 | 42 | 0
Cc1cc(C)cc(OCC(=O)N2N=C(C(F)(F)F)CC2(O)C(C)(C)C)c1 (centres undefined) | 0 | 0 | 0 | 0 | 46 | 34
CC(C)c1ccc(C(CC(=O)O)NC(=O)c2cccs2)cc1 (centres undefined) | 0 | 0 | 0 | 0 | 0 | -
NC(=O)C1CCN(C(=O)CCC(=O)c2ccc(Br)cc2)CC1 | 0 | 0 | 0 | 0 | 0 | -
COC(/C(=N/O)c1ccc(Cl)cc1)c1ccccc1 (centres undefined) | 0 | 0 | 0 | 0 | 46.6 | 31.0
CN(Cc1ccccc1)c1ncnc2ccc(Br)cc12 | 0 | 0 | 0 | 0 | 42 | 0
O=C1C=C(c2ccccc2)OC2(CCCC2)O1 | 0 | 0 | 0 | - | 0 | -
CC(=O)NC(=S)Nc1ccccc1N1CCCCC1 | 0 | 0 | 0 | 0 | 43 | 0
O=C(c1cc(-c2ccccc2Cl)nc2ccccc12)N1CCN(c2ccccc2O)CC1 | 0 | 0 | 0 | - | 0 | -
COc1ccccc1NC(CC(=O)c1ccccc1)C(=O)OCC(=O)c1ccc(F)cc1 (centres undefined) | 0 | 0 | 0 | 0 | 45 | 40
Cc1ccccc1NC1=CC(=O)CC(C)(C)C1 | 0 | 0 | 0 | 0 | 0 | -
OC(COc1ccc2cc(Br)ccc2c1)CN1CCN(c2ccccn2)CC1 (centres undefined) | 0 | 0 | 0 | 0 | 41 | 0
COc1ccc(N2CCN(C(=O)c3cc(-c4ccc(F)cc4)[nH]c3C)CC2)cc1 | 0 | 0 | 0 | 0 | 42 | 40
CCCC1(c2ccccc2)NC(=O)N(CC(=O)N(C)Cc2c(F)cccc2Cl)C1=O (centres undefined) | 0 | 0 | 0 | 0 | 0 | -
CCn1nc(NC(C)=O)c2cc3cccc(C)c3nc21 | 0 | 0 | 0 | 0 | 0 | -
CCC/C=N/NC(=O)c1[nH]c2c([N+](=O)[O-])cccc2c1C | 0 | 0 | 0 | 0 | 41.4 | 0
CC(NC(=O)CN1CCN(CC(=O)Nc2ccccc2Cl)CC1)c1ccc(Br)cc1 (centres undefined) | 0 | 0 | 0 | - | 0 | -
O=C(CCn1cccc(C(F)(F)F)c1=O)Nc1cccc(C(F)(F)F)c1 | 0 | 0 | 0 | 0 | 0 | -

Source: PubChem
